Assay results: the supplement of paper PMC6555819

Tests used:
Assay in all cases: PBM binding z-score (relative to random genomic background probes); higher = stronger binding; sequences stand for … in GC…GCGATTGACAGCGTAGAATGAAGG
[1] = test system: PPARg:RXRa DBDmut IVT, anti-RXR (DBD mutation: RXRa K156A/R161A, NR concentration 270 nM, RXRa partner concentration 90 nM)
Method in brief: (§1)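 On custom Agilent 4×180K arrays, double-stranded probes with 34-nt variable regions carried direct-repeat seeds, single-nucleotide variants, half-site ablations or random human genomic background. Ligand-free nuclear receptor dimers were applied for 1 h, and binding was read with antibodies against each partner (one per run). Binding z-scores come from regression-normalized fluorescence, with the random background probes as reference.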

[2] = test system: PPARg:RXRa IVT, anti-PPARg (NR concentration 270 nM, RXRa partner concentration 90 nM)
Method in brief: as §1

[3] = test system: PPARg DBDmut:RXRa IVT, anti-PPARg (DBD mutation: PPARg1 K132A/R137A, NR concentration 270 nM, RXRa partner concentration 90 nM)
Method in brief: as §1

[4] = test system: PPARg DBDmut IVT, anti-PPARg (DBD mutation: PPARg1 K132A/R137A, NR concentration 270 nM)
Method in brief: as §1

[5] = test system: PPARg homodimer (NR concentration 180 nM)
Method in brief: as §1

[6] = test system: PXR:RXRa (NR concentration 270 nM, RXRa partner concentration 90 nM)
Method in brief: as §1

[7] = test system: PXR homodimer (NR concentration 270 nM)
Method in brief: as §1

[8] = test system: RARa:RXR (NR concentration 270 nM, RXRa partner concentration 90 nM)
Method in brief: as §1

[9] = test system: RARa homodimer (NR concentration 270 nM)
Method in brief: as §1

[10] = test system: RARb:RXRa (NR concentration 270 nM, RXRa partner concentration 90 nM)
Method in brief: as §1

| Sequence | PBM binding z-score [1] | PBM binding z-score [2] | PBM binding z-score [3] | PBM binding z-score [4] | PBM binding z-score [5] | PBM binding z-score [6] | PBM binding z-score [7] | PBM binding z-score [8] | PBM binding z-score [9] | PBM binding z-score [10] |
| --- | --- | --- | --- | --- | --- | --- | --- | --- | --- | --- |
| TCTATTAGTTGAAGCGCAACCGACGAGTCCGTTT | 2.22 | 0.202 | 0.484 | 1.23 | 0.5 | 0.326 | 0.219 | 0.126 | 0.262 | 0.271 |
| TCTCGGAGGACACGAGGGTCAGAGCTTTCCAGAG | 1.25 | 0.292 | -0.358 | -0.909 | 0.294 | 0.835 | -0.16 | 1.46 | -0.665 | 2.38 |
| TAGCCTAGGACATTCAGGGGCCAGTATAGAAAGC | -0.851 | -0.425 | -0.632 | -1.43 | -1.03 | -0.401 | -0.611 | -0.598 | -0.859 | 0.541 |
| TCTTGTAGATCAAAGGTTAACAAAGCCGAAGCCT | 2.15 | 4.38 | 1.04 | 0.514 | 1.03 | 2.26 | 0.125 | 3.03 | 1.01 | 2.09 |
| CATTACGGGTCACGAGGTTATAGCACGACGAGCG | 5.61 | 5.99 | 1.73 | 1.78 | 4.62 | 4.8 | 0.703 | 6.52 | 1.04 | 4.68 |
| CCTACTGGGCCAAAAAGGTCATTGACGCCGATAA | 3.85 | 3.99 | -0.855 | -0.422 | 2.91 | 4.65 | 2.1 | 5.01 | 1.28 | 3.72 |
| ACTATTAGTTGACTTAGGGCAACCGGTACGACGC | 0.0602 | 0.506 | 0.963 | 0.218 | 0.403 | 0.35 | 0.564 | 0.898 | 0.577 | 1.14 |
| TTACCAAGGTGAAGGTGGTTGATCCCTCTGTAGA | 1.73 | 2.52 | -0.348 | -0.272 | 0.43 | 0.325 | -0.346 | 0.45 | -0.245 | 1.37 |
| TCTTGTAGATCAATAGCGGTTAAGAAAGTGCGCT | 1.73 | 0.605 | -0.463 | 0.835 | 0.226 | 0.449 | 0.123 | 0.439 | 0.667 | -0.0234 |
| CCTATTAGTTGACCATAAGGGCAACTGAAGCTCG | 0.175 | 0.85 | 0.663 | 0.553 | 1.38 | 1 | 0.613 | 0.807 | 1.39 | 1.73 |
| CCTACTTGGCCATCAGGTCATTGATATCAACGTT | 1.33 | 1.93 | 0.603 | 0.617 | 1.82 | 1.95 | 1.62 | 2.17 | 1.76 | 2.19 |
| TCTCGGAGGACACGTAGGTCAGAGCTTTCCAGAG | 1.13 | 0.761 | -0.418 | -1.11 | 0.0512 | 0.765 | -0.00599 | 0.992 | -0.463 | 2.54 |
| TTGCCTAGGTCATGGGCCAGTATACCACGCGAAC | 1.44 | 3.33 | 0.457 | 0.0191 | 0.932 | 1.95 | -0.21 | 2.8 | -0.254 | 4.07 |
| GCTATTAGTTGAAAGGGCAAACGAATGATTCTCG | 0.582 | 1.18 | 0.0539 | 0.507 | 1.19 | 0.938 | 0.57 | 1.52 | 1.28 | 2.04 |
| CTCGAAAGGTCGGGTGAGGTGAGTATACGGATAA | 0.384 | 1.74 | 0.713 | 0.324 | 1.4 | 3.82 | 0.334 | 3.01 | 0.691 | 3.52 |
| TGAATGAGGTTAAAGATCAGGGAGCGTGGCGTCG | 2.38 | 3.63 | 0.471 | -0.164 | 0.404 | 1.83 | -0.192 | 2.89 | -0.32 | 1.78 |
| GCATATAGGTAATACAAGCTGAAAGTCCGATTGT | 3.93 | 2.4 | 0.865 | 0.595 | 0.219 | -0.13 | -0.000493 | 0.243 | 0.388 | -0.475 |
| CAAACTAGGTCAACGGTCAAAGTCGAGCCAACCA | 8.71 | 9.01 | 1.94 | 3.3 | 2.91 | 2.17 | 0.267 | 3.71 | 0.962 | 4.51 |
| AGTCAAAGTGCACTAGGTAACGTAAGATTCAGCT | 1.83 | 3.56 | 0.58 | -0.0287 | 0.167 | 0.215 | 0.189 | 0.315 | -0.372 | 1.53 |
| TCTCGGAGGACACGAAAGGTCAGGGCTCGACATC | 1.91 | 1.97 | 0.171 | -0.651 | 2.95 | 4.44 | 0.147 | 4.93 | 0.454 | 4.4 |
| CCGACTGGGGCATAAGGTGACCATAAGCCAGCCC | 2.39 | 3.15 | -0.511 | -1.28 | 0.186 | -0.504 | -0.373 | 0.332 | -0.248 | 1.23 |
| CCTCGGCGGACAACAGGAGGTCAGAGCTGCCAGA | -0.701 | -0.463 | -0.701 | -1.7 | 0.632 | 1.32 | 0.232 | 1.76 | 0.119 | 1.96 |
